According to PubChem BioAssay AID504339 (National Center for Advancing Translational Sciences (NCATS), 2011):
Hit rate of the full screen: of about 390,000 compounds, about 17,000 (4.4%) were called active. About 8% were inconclusive and are not listed. The sample holds actives, similar compounds and a random draw of the others, so the mix is not that of the screen. The call rests on the fitted dose curve; in most records, active means well fitted inhibition curve with a large enough effect; inconclusive means small, poorly fitted or top-dose-only effect; inactive means no such curve, though single readings can be large or run the other way.

These compounds were tested against Lysine-specific demethylase 4A (Homo sapiens) (UniProt O75164) (assay: qHTS Assay for Inhibitors of JMJD2A-Tudor Domain). Settings: AlphaScreen JMJD2A-Tudor / H3K4me3 peptide binding; series mostly up to 114 µM; activity change, negative = inhibition: at the top concentration.
Further: nearly all actives have a fitted effect of over 50% in size.
On the % scale 0 is the no-effect control and ±100 the full control effect; potency means the concentration at half of the fitted maximal effect.

Lysine-specific demethylase 4A (Homo sapiens), sequence (O75164 whole entry, looked up, the tested form may be a part): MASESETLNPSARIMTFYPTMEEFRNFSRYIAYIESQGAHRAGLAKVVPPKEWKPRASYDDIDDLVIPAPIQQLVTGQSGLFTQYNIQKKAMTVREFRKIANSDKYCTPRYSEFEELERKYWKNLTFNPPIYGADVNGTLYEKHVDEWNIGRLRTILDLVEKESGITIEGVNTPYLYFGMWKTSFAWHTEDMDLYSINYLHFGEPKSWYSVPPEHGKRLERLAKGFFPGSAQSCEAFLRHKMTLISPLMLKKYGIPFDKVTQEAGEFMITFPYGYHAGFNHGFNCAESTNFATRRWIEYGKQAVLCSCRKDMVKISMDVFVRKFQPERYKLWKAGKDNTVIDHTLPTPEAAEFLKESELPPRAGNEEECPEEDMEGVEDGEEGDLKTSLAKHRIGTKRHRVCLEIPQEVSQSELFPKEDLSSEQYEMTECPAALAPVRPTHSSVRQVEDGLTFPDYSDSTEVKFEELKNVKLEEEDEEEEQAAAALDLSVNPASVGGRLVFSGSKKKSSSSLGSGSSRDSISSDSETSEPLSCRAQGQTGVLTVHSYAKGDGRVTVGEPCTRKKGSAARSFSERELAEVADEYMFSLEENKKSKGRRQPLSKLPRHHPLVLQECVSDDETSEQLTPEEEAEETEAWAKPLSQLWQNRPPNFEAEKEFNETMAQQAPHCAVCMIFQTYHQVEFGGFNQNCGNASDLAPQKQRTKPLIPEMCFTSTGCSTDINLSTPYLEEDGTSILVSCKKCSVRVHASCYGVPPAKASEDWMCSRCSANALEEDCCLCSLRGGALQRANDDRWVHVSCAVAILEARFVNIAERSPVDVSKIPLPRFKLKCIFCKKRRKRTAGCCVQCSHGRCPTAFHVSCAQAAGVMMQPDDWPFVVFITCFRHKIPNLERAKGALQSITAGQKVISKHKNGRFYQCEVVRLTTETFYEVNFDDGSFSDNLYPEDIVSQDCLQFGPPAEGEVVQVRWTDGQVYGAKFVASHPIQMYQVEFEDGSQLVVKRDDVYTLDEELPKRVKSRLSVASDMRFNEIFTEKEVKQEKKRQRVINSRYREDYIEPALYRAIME

SMILES | activity change, negative = inhibition | Potency
CN1CCN(/N=C/c2ccc(C#N)cc2)CC1 | -10.5% [at 57.1 µM] (inactive) | –
Cc1nnc(N/N=C/c2ccccn2)[nH]c1=O | – | 20 µM (active)
O=C1CCc2cc(S(=O)(=O)Nc3cccc(Oc4ccccc4)c3)ccc2N1 | -30.5% (inactive) | –
Cc1ccc(NC(=O)C(=O)NCC(c2cccnc2)N2CCOCC2)cc1 (stereo not given) | -0.987% (inactive) | –
COc1ccc(C2=CC(c3ccccc3Cl)n3nc(-c4ccc(Cl)cc4)nc3N2)cc1 (stereo not given) | -22.8% (inactive) | –
O=C1/C(=C/c2ccc(F)cc2)SC(=S)N1CCCC(=O)N1CCCCC1CCO (stereo not given) | – | 44.7 µM (active)
O=C(c1cccc(Cl)c1)N1CCN(CCc2ccncc2)CC1 | -0.662% (inactive) | –
O=C(NCc1ccccc1Cl)c1cccn1-c1nnc(N2CCCCC2)s1 | -28.2% (inactive) | –
Cc1ccc(Cl)cc1NC(=O)CSc1nccn1C | -11.9% (inactive) | –
CCC(=O)N1CCc2cc(S(=O)(=O)NC(Cc3ccccc3)C(=O)NCc3ccccc3)ccc21 (stereo not given) | -1.33% (inactive) | –
Cc1cccc(C)c1NC(=S)N1CCCCCC1 | 7.38% (inactive) | –
COC(=O)c1ccccc1NC(=O)c1ccc(COc2ccccc2Cl)o1 | 15.8% (inactive) | –
Fc1ccc(/C=N/n2c(COc3ccccc3)n[nH]c2=S)cc1 | – | 56.2 µM (active)
S=c1[nH]nc(-c2cc(-c3ccsc3)n[nH]2)n1-c1ccccc1 | – | 44.7 µM (active)
Cc1cc(/C=C2/NC(=O)NC2=O)c(C)n1-c1cccnc1 | -19.2% (inactive) | –
CC1(C)CCc2cc(S(=O)(=O)N3CCN(c4nc(-c5cccs5)nc5ccccc45)CC3)ccc2O1 | -16.3% (inactive) | –
CCOc1ccc(CNC(=O)c2ccc3c(c2)nnn3C2CCCC2)cc1 | -18.5% (inactive) | –
Cc1ccccc1Nc1nn2c(=O)c3ccc(C(=O)NCCc4ccc(Cl)cc4)cc3nc2s1 | -9.31% (inactive) | –
CCN(CC)S(=O)(=O)c1ccc2c(c1)nc(CN(C)C(=O)Nc1ccc(Cl)cc1)n2C | -0.993% (inactive) | –
CCc1cc(-c2nnc(SCC(=O)NC3CC3)n2C)cs1 | -3.32% (inactive) | –
CCOc1cc(C(=O)Nc2nnc3n2CCS3)cc(OCC)c1OCC | -10.6% (inactive) | –
COc1cc(OC)c2ccc(=O)oc2c1C(CCN1CCN(c2ccccc2)CC1)c1ccc2c(c1)OCO2 (stereo not given) | – | 17.8 µM (active)
CCOc1ccc(-c2nnn(CC(=O)N3CCN(c4ccc(OC)cc4)CC3)n2)cc1OCC | -19% (inactive) | –

SMILES | activity change, negative = inhibition | Potency
CC(C)(C)n1c(=O)[nH]c2c(c1=O)CCC2 | 4.4% (inactive) | –
CCC1CN(S(=O)(=O)c2cc(-c3cc(C)no3)ccc2C)c2cc(C)ccc2O1 (stereo not given) | -13.3% (inactive) | –
Cc1cccc(-n2c(=O)c3c(c4cc(C)ccc4n3C)n(CC(=O)Nc3ccccc3Cl)c2=O)c1 | -15.5% (inactive) | –
CCCCOC(=O)CSc1ncnc2sc3c(c12)CCC(C)C3 (stereo not given) | 67.1% (inactive) | –
CC(C)c1ccc(OCC(O)Cn2cnc3ccccc32)cc1 (stereo not given) | -33.6% (inactive) | –
COC(=O)c1ccccc1NC(=O)Cn1c(=O)n(-c2cccc(C(F)(F)F)c2)c(=O)c2c(C)c(C)sc21 | -10.6% (inactive) | –
Cc1ccccc1CN1CCC(CNC(=O)c2c(C)oc3ncnc(N4CCCCC4)c23)CC1 | -10% (inactive) | –
O=C(NCCN1C(=O)C2C3C=CC(C3)C2C1=O)Nc1ccccn1 (stereo not given) | -10.6% (inactive) | –
C#CC(CCN1CCCCC1)(OC)c1ccccc1 (stereo not given) | -6.8% (inactive) | –
CC1=C(c2ccc(C)cc2)S(=O)(=O)NC1=NCCCN1CCN(c2cc(C)ccc2C)CC1 | -18.2% (inactive) | –
COc1ccc(CCNc2nc3c(-c4cccc(F)c4)nnn3c3ccccc23)cc1OC | -4.97% (inactive) | –
Cc1c(-c2nc(-c3ccc4c(c3)OCO4)no2)nnn1-c1ccc(Br)cc1F | -11.4% (inactive) | –
O=C(NNC(=O)c1ccc(Cl)nc1)c1ccc(Br)cc1 | -14.5% (inactive) | –
COc1ccccc1-c1nnc(-c2ccc(F)cc2)o1 | -3.47% (inactive) | –
Cc1cc(NC(=O)CSc2ncc(C(=O)Nc3ccc(Cl)cc3)c(=O)n2C)no1 | 3.57% (inactive) | –
Cc1cc(C)cc(NC(=O)CSc2nc(=O)n(CCN3CCOCC3)c3c2CCC3)c1 | -23.1% (inactive) | –
Cc1ccc(C)c(Cn2c(C)c(CNCc3ccc(F)cc3)c(C(=O)O)c2C)c1 | -25.5% (inactive) | –
Cc1ccc(Cl)c(NC(=O)CN(C)CC(=O)Nc2ccc(F)c(F)c2F)c1Cl | – | 70.8 µM (active)
Cc1onc(C(=O)NN)c1-c1csc(COc2ccccc2)n1 | -5.43% (inactive) | –
COc1cccc(C(=O)N(Cc2cccc(Cl)c2)Cc2ccco2)c1 | -9.03% (inactive) | –
CCOC(=O)c1ccc(NC(=O)Cn2c(=O)n(-c3ccc(C)cc3)c(=O)c3c2cnn3C)cc1 | -6.14% (inactive) | –
Cc1ccc(C2=C/C(=C\c3cccnc3)C(=O)O2)cc1 | -18.6% (inactive) | –
O=c1[nH]n(-c2ccc([N+](=O)[O-])cc2)c(=O)c2ccccc12 | – | 39.8 µM (active)

SMILES | activity change, negative = inhibition | Potency
O=S(=O)(c1ccc2nc(NCc3ccccc3Cl)ccc2c1)N1CCCCC1 | -26% (inactive) | –
Cc1nn(C(C)C(=O)Nc2ccc(C(C)C)cc2)c(=O)c2c1sc1ccccc12 (stereo not given) | -22.2% (inactive) | –
CCCn1c2ccccc2c2cnn(CC(=O)N(C)c3ccccc3CC)c(=O)c21 | -26.7% (inactive) | –
CCS(=O)(=O)N1CCc2cc(C(=O)NCc3ccc(C)cc3)ccc21 | -16.9% (inactive) | –
Brc1ccccc1C1Nc2cccc3cccc(c23)N1 | – | 50.1 µM (active)
O=C(c1cccc(Cl)c1)N1CCN(Cc2ccccc2)CC1 | -11% (inactive) | –
COc1ccccc1CNC(=O)c1ccc(CS(=O)c2ccccc2Cl)o1 (stereo not given) | 8.79% (inactive) | –
O=C(NCCCNCc1ccccc1)c1ccc(/C=N/O)nc1 | – | 7.94 µM (active)
CC(C)c1ccc(OCC(=O)N(Cc2ccc(N(C)C)cc2)C2CCS(=O)(=O)C2)cc1 (stereo not given) | – | 44.7 µM (active)
Cc1ccccc1CNC(=O)Cn1c(C)c2cnn(-c3ccccc3)c(=O)c2c1C | -6.71% (inactive) | –
Cc1cnc(NC(=O)Cn2cnc3c2c(=O)n(C)c(=O)n3C)s1 | 3.52% (inactive) | –
COC(=O)c1ccccc1NC(=O)c1ccc(C#N)cc1 | -6.85% (inactive) | –
COc1ccc(NC(=O)CN(C)C(=O)c2ccc(NC3CC3)c([N+](=O)[O-])c2)cc1 | -29.9% (inactive) | –
COc1ccc(CCNC(=O)CCc2c(C)nc3c(c(C)nn3-c3ccc(C)c(C)c3)c2C)c(OC)c1OC | -14.5% (inactive) | –
CCN1/C(=C/c2ccc3ccc(C)cc3[n+]2CC)Sc2ccccc21 | – | 89.1 µM (active)
Cc1cc(C)c(NC(=O)CCc2c(C)nc3c(c(C)nn3C(C)(C)C)c2C)c(C)c1 | -9.76% (inactive) | –
COc1cc(OC)c2c(C)cc(=O)oc2c1C(CCN1CCCCC1)c1ccc(N(C)C)cc1 (stereo not given) | – | 39.8 µM (active)
CN(C)c1ccc(Nc2c3c4c(cccc4n(C)c2=O)C(=O)c2ccccc2-3)cc1 | – | 3.55 µM (active)
COc1ccc(OCC(=O)Nc2ccc(N3CCC(C)CC3)cc2)cc1 | -14.1% (inactive) | –
COc1ccc(CNc2nc(-c3ccccc3)nn2C(=O)c2ccccc2OC)cc1 | 10.7% (inactive) | –
Cn1nnc(NC(=S)NC(=O)c2ccccc2)n1 | – | 5.01 µM (active)
CCOC(=O)COc1nc(C)cc(C(F)(F)F)c1C#N | -18.1% (inactive) | –
COc1ccc(NC(=O)Cn2c(=O)n(Cc3ccc(C(=O)NCc4ccccc4Cl)cc3)c(=O)c3ccccc32)cc1 | -7.88% (inactive) | –

SMILES | activity change, negative = inhibition | Potency
CC(=O)Nc1cccc(NC(=O)CSc2cn(CC(=O)N3CCCC3)c3ccccc23)c1 | -5.86% (inactive) | –
C/C(=N/NC(=O)CCc1ccccc1)c1ccco1 | 1.37% (inactive) | –
CC(C)c1ccc(C2CC(=O)N3CN(C4CCCCC4)CSC3=C2C#N)cc1 (stereo not given) | – | 25.1 µM (active)
NS(=O)(=O)c1ccc(NC(=O)CSc2nnc3c(n2)[nH]c2ccccc23)cc1 | -6.12% (inactive) | –
O=C(CNC(=O)c1ccccc1)OC(C(=O)Nc1cc([N+](=O)[O-])ccc1F)c1ccccc1 (stereo not given) | -28.1% (inactive) | –
COc1ccccc1Nc1ncnc2c1oc1ccccc12 | 17.7% (inactive) | –
O=C(Nc1nc2ccc(F)cc2s1)c1nc(SCc2ccccc2F)ncc1Cl | -16.7% (inactive) | –
COc1ccc(C2C3=C(CCCC3=O)N(CC(=O)O)C3=C2C(=O)CCC3)cc1 | – | inactive
O=C(Nc1cccc(-c2nnc(-c3ccccc3)o2)c1)C1CCCO1 (stereo not given) | -10.7% (inactive) | –
Cc1ccc(S(=O)(=O)NCC(=O)N2CCN(c3ccccn3)CC2)cc1 | -6.57% (inactive) | –
Cc1cccc(CC(=O)Nc2cccc(-c3cn4cccnc4n3)c2)c1 | -21.6% (inactive) | –
CC(C)(C)c1ccc(NC(=O)COC(=O)CCc2nc3ccccc3c(=O)[nH]2)cc1 | 0.685% (inactive) | –
Cc1ccc(NC(=O)Cn2nnc3sc4c(c3c2=O)CCC(C)C4)cc1 (stereo not given) | -12.8% (inactive) | –
CCOC(=O)c1nnn2c3ccccc3c(=O)n(C)c12 | -7.58% (inactive) | –
CCCCNC(=O)CSc1nccn1Cc1ccccc1 | -23.6% (inactive) | –
CSc1ccc(/C=N/N2CCN(Cc3ccccc3Cl)CC2)cc1 | – | 25.1 µM (active)
Nc1ccc(C(=O)Nc2ccccc2N)cc1 | -8.97% (inactive) | –
COc1ccccc1-n1c(-c2cc(-c3ccco3)[nH]n2)n[nH]c1=S | – | 15.8 µM (active)
O=C(CSc1nccn1Cc1ccc(Cl)cc1)NCc1ccccc1 | -23.4% (inactive) | –
O=C(CSc1oc(-c2ccco2)nc1S(=O)(=O)c1ccc(Cl)cc1)c1ccccc1 | -29% (inactive) | –
CCOc1ccccc1N(CC)C(=O)c1cc2ccc3cccnc3c2[nH]1 | -20.1% (inactive) | –
